# Test results: PubChem BioAssay (EPA / NIEHS)
# Results filed as inconclusive are left out. Activity calls are given as the source filed them. The calls were made as follows: active = hit-call score of the fitted dose curve at least 0.9, where 1 is the maximum; inconclusive = response in the unintended direction; inactive = score below 0.9.
# Tests used:
# [1] = target: human Phosphoinositide 3-kinase alpha (PI3Ka), PIK3CA (gene 5290) (UniProt P42336); experiment: NVS_ENZ_hPI3Ka: NovaScreen (NVS) Enzymatic Assay for human Phosphoinositide 3-kinase alpha (PI3Ka) (AID 2283196)
# Sequence of human Phosphoinositide 3-kinase alpha (PI3Ka), PIK3CA (gene 5290) (P42336 whole entry, looked up): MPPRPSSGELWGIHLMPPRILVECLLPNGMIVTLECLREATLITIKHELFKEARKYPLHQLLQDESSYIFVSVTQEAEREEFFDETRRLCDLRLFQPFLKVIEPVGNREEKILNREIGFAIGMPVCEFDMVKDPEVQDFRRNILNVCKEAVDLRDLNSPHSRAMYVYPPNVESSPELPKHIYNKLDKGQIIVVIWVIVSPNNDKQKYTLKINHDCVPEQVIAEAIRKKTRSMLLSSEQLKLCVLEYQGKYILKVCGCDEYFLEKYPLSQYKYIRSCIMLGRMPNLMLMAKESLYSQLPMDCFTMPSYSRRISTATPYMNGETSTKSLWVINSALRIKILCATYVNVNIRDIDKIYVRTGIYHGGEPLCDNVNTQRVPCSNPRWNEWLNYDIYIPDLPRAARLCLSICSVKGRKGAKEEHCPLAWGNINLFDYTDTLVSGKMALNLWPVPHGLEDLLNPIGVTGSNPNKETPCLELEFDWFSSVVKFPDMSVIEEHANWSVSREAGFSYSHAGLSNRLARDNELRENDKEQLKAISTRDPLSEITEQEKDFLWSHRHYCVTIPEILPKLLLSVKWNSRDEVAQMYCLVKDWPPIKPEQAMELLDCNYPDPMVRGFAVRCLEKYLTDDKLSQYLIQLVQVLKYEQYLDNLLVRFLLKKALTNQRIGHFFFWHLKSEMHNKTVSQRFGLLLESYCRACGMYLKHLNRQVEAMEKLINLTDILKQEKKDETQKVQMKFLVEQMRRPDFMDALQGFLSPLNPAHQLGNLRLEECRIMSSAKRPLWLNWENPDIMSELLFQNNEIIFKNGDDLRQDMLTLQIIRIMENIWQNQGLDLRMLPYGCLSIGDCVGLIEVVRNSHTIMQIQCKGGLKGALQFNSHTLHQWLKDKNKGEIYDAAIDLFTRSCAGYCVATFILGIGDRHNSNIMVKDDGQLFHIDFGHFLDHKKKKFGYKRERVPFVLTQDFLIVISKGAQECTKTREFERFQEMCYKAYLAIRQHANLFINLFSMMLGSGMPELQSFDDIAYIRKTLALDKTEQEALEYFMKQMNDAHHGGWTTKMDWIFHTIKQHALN
# Procedure, shortened: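 Fluorescence/mobility-shift readout of substrate conversion by recombinant enzyme, 1 h post-dosing. Primary screen in duplicate at 25 uM; actives (e.g. ≥30% inhibition) retested in singleton concentration-response, top concentration 50 uM.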
# [2] = target: human p21 Activated Kinase 4 (PAK4), PAK4 (gene 10298) (UniProt O96013); experiment: NVS_ENZ_hPAK4: NovaScreen (NVS) Enzymatic Assay for human p21 Activated Kinase 4 (PAK4) (AID 2283189)
# Procedure, shortened: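 Cell-free recombinant human PAK4 activity assay; fluorescent substrate and product separated by electrophoretic mobility shift, read 1 h after dosing. Initially tested in duplicate at 25 uM, relative to DMSO baseline.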
# [3] = target: human Matrix Metalloproteinase-9 (MMP9), MMP9 (gene 4318) (UniProt P14780); experiment: NVS_ENZ_hMMP9: NovaScreen (NVS) Enzymatic Assay for human Matrix Metalloproteinase-9 (MMP9) (AID 2283190);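 also: cell-free recombinant MMP9 protease activity read by fluorescent substrate signal; active means inhibition seen as loss of fluorescence signal versus DMSO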
# Sequence of human Matrix Metalloproteinase-9 (MMP9), MMP9 (gene 4318) (P14780 whole entry, looked up): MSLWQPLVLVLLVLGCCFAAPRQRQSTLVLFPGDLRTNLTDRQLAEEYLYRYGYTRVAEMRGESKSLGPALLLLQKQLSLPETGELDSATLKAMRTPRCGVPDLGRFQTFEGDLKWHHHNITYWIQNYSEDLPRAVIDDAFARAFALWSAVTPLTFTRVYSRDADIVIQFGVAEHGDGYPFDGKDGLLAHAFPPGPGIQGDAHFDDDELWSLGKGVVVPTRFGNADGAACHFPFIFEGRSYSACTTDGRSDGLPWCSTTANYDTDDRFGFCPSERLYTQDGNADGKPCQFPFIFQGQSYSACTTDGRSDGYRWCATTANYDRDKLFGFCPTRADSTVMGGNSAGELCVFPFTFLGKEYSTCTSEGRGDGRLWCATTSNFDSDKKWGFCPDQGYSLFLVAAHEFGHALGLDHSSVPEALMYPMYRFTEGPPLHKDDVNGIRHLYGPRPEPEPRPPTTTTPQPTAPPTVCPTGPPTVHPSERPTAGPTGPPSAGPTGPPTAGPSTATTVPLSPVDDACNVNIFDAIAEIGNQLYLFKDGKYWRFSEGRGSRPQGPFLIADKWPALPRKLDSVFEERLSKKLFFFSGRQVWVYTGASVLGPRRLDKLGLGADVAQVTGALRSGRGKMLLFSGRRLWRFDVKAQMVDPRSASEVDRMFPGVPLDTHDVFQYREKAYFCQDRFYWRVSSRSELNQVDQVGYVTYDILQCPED
# Procedure, shortened: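 Extracted enzyme, fluorescent substrate, 1 h post-dose read. Single conc 25 uM in duplicate, then concentration series for actives. Activity = signal loss relative to DMSO negative control.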
# [4] = target: human Phosphodiesterase 4A1 (PDE4A1), PDE4A (gene 5141) (UniProt P27815); experiment: NVS_ENZ_hPDE4A1: NovaScreen (NVS) Enzymatic Assay for human Phosphodiesterase 4A1 (PDE4A1) (AID 2283191)
# Sequence of human Phosphodiesterase 4A1 (PDE4A1), PDE4A (gene 5141) (P27815 whole entry, looked up): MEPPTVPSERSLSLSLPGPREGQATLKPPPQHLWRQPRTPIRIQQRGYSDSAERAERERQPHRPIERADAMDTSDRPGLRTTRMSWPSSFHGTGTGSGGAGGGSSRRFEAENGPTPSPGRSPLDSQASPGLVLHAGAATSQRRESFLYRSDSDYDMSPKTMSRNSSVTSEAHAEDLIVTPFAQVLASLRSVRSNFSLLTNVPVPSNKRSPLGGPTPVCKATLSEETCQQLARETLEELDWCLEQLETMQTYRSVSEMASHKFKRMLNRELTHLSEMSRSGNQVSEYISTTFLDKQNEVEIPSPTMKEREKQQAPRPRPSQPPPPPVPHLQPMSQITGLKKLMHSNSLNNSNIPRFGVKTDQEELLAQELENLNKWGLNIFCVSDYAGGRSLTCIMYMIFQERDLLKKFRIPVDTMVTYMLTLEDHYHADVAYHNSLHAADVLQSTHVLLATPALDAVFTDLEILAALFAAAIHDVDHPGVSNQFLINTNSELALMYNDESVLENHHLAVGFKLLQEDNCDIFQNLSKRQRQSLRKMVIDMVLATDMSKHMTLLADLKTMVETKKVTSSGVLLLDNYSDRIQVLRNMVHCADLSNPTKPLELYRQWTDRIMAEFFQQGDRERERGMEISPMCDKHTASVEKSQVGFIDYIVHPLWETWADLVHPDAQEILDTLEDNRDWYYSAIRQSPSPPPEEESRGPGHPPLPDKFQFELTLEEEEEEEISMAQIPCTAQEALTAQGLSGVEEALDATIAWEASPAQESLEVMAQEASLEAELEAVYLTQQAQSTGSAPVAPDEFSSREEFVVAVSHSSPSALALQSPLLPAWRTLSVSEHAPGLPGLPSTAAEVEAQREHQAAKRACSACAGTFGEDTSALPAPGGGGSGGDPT
# Procedure, shortened: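 Cell-free recombinant human PDE4A1 with fluorescent substrate; product separated by electrophoretic mobility shift, 1 h. Screened at 25 uM, then up to 50 uM in concentration-response; loss of signal fitted against DMSO.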
# [5] = target: human Phosphodiesterase 5 (PDE5), PDE5A (gene 8654) (UniProt O76074); experiment: NVS_ENZ_hPDE5: NovaScreen (NVS) Enzymatic Assay for human Phosphodiesterase 5 (PDE5) (AID 2283194)
# Procedure, shortened: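 Recombinant human PDE5 with specific substrate, read 1 h after dosing by fluorescence with electrophoretic mobility-shift separation of substrate and product. Initial single-concentration duplicate screen at 25 uM, actives followed in concentration series; loss of activity versus DMSO.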
# PPP2CA (gene 5515) = PPP2CA (gene 5515) (UniProt P67775); experiment: NVS_ENZ_hPPP2CA: NovaScreen (NVS) Enzymatic Assay for human Protein Phosphatase 2 Aatalytic subunit Alpha (PPP2CA) (AID 2283199)
# Sequence of PPP2CA (gene 5515) (P67775 whole entry, looked up): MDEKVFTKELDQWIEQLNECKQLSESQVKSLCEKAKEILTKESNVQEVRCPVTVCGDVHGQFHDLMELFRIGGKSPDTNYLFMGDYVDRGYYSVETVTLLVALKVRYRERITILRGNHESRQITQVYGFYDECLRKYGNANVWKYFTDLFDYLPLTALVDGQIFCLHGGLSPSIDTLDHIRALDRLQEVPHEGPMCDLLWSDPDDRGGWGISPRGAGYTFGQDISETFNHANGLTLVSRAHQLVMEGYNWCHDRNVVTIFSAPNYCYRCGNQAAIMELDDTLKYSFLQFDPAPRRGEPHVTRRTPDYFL
# Procedure, shortened: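 Recombinant human PPP2CA with fluorescent substrate; product separated from substrate by electrophoretic mobility shift, read 1.33 h after dosing. Duplicate single-point at 25 uM, then singleton concentration-response up to 50 uM; loss of signal versus DMSO.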
# [6] = target: human Phosphatase and Tensin Homolog (PTEN), PTEN (gene 5728) (UniProt P60484); experiment: NVS_ENZ_hPTEN: NovaScreen (NVS) Enzymatic Assay for human Phosphatase and Tensin Homolog (PTEN) (AID 2283203)
# Sequence of human Phosphatase and Tensin Homolog (PTEN), PTEN (gene 5728) (P60484 whole entry, looked up): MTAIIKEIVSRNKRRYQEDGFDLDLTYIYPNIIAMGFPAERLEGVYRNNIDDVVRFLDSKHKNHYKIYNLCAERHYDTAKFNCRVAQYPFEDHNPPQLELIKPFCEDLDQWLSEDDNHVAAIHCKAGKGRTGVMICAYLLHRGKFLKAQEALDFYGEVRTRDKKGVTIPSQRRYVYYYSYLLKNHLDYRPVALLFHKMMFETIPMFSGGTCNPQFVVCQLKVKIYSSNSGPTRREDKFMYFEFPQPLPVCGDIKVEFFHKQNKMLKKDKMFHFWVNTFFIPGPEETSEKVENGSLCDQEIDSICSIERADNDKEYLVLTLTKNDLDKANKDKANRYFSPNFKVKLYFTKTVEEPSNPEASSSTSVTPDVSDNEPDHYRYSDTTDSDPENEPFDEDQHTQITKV
# Procedure, shortened: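 Cell-free recombinant human PTEN with fluorescent substrate; product separated by electrophoretic mobility shift and read by fluorescence 1 h after dosing. Primary screen in duplicate at 25 uM, actives followed in concentration series versus DMSO.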
# [7] = target: cAMP-dependent protein kinase catalytic subunit alpha (Homo sapiens) (UniProt P17612); experiment: NVS_ENZ_hPKA: NovaScreen (NVS) Enzymatic Assay for human Protein Kinase A (PKA) (AID 2283192)
# Procedure, shortened: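 Recombinant human PKA with specific fluorescent substrate, product separated by electrophoretic mobility shift, read 1 h after dosing. Primary screen at 25 uM in duplicate; actives then run in concentration-response up to 50 uM, activity relative to DMSO.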
# [8] = target: human Protein Tyrosine Phosphatase Non-receptor Type 1 (PTPN1), PTPN1 (gene 5770) (UniProt P18031); experiment: NVS_ENZ_hPTPN1: NovaScreen (NVS) Enzymatic Assay for human Protein Tyrosine Phosphatase Non-receptor Type 1 (PTPN1) (AID 2283201)
# Procedure, shortened: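 Cell-free fluorogenic-substrate activity assay on recombinant enzyme, read 1.33 h after dosing by fluorescence and electrophoretic mobility shift; loss of signal vs DMSO baseline. Primary screen in duplicate at 25 uM, hits then run in concentration-response up to 50 uM.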
# [9] = target: Tyrosine-protein phosphatase non-receptor type 11 (Homo sapiens) (UniProt Q06124); experiment: NVS_ENZ_hPTPN11: NovaScreen (NVS) Enzymatic Assay for human Protein Tyrosine Phosphatase Non-receptor Type 11 (PTPN11) (AID 2283202)
# Sequence of Tyrosine-protein phosphatase non-receptor type 11 (Homo sapiens) (Q06124 whole entry, looked up): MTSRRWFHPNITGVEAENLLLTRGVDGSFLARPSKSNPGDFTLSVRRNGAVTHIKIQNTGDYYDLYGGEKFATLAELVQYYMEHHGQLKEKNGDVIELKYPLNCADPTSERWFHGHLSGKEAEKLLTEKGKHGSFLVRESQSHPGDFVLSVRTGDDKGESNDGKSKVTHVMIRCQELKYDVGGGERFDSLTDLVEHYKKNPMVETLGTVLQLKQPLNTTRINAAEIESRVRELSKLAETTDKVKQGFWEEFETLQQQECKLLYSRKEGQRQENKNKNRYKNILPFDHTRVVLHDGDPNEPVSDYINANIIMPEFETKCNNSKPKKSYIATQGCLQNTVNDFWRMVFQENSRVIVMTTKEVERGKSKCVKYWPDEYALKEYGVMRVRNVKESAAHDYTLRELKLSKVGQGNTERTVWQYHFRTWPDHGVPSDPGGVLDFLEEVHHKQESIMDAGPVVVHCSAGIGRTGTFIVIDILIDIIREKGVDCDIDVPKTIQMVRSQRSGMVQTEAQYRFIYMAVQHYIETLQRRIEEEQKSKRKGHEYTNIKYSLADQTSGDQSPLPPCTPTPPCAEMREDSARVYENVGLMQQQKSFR
# Procedure, shortened: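 Recombinant human PTPN11 activity on a fluorescent substrate, with substrate/product separated by electrophoretic mobility shift; read 0.5 h after dosing, loss of signal vs DMSO. Duplicate 25 uM screen, then concentration-response up to 50 uM.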
# [10] = target: human Protein Tyrosine Phosphatase Non-receptor Type 2 (PTPN2), PTPN2 (gene 5771) (UniProt P17706); experiment: NVS_ENZ_hPTPN2: NovaScreen (NVS) Enzymatic Assay for human Protein Tyrosine Phosphatase Non-receptor Type 2 (PTPN2) (AID 2283207)
# Sequence of human Protein Tyrosine Phosphatase Non-receptor Type 2 (PTPN2), PTPN2 (gene 5771) (P17706 whole entry, looked up): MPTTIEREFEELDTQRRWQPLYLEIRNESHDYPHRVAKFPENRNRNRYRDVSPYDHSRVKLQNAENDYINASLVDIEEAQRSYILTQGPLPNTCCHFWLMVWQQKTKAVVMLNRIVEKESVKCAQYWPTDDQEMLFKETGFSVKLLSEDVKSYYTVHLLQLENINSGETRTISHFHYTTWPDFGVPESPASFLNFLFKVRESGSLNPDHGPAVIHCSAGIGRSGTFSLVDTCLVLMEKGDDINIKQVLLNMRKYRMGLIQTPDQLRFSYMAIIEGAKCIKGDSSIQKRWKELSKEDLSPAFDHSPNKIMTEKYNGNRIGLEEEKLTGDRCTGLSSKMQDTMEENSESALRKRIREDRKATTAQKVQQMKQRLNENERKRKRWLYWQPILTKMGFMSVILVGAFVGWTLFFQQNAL
# Procedure, shortened: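 Cell-free recombinant enzyme with fluorescent substrate, product separated by electrophoretic mobility shift; read 1 h after dosing. Primary screen single concentration (25 uM) in duplicate; actives followed in concentration series; loss of signal versus DMSO.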
# [11] = target: Tyrosine-protein phosphatase non-receptor type 14 (Homo sapiens) (UniProt Q15678); experiment: NVS_ENZ_hPTPN14: NovaScreen (NVS) Enzymatic Assay for human Protein Tyrosine Phosphatase Non-receptor Type 14 (PTPN14) (AID 2283206)
# Procedure, shortened: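 Cell-free recombinant human PTPN14 with fluorescent substrate, read 0.5 h after dosing by fluorescence and electrophoretic mobility shift separating substrate from product. Primary screen at 25 uM in duplicate; hits run to 50 uM maximum; loss of signal versus DMSO.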
# [12] = target: Serine/threonine-protein phosphatase PP1-alpha catalytic subunit (Homo sapiens) (UniProt P62136); experiment: NVS_ENZ_hPPP1CA: NovaScreen (NVS) Enzymatic Assay for human Protein Phosphatase 1 Aatalytic subunit Alpha (PPP1CA) (AID 2283200)
# Sequence of Serine/threonine-protein phosphatase PP1-alpha catalytic subunit (Homo sapiens) (P62136 whole entry, looked up): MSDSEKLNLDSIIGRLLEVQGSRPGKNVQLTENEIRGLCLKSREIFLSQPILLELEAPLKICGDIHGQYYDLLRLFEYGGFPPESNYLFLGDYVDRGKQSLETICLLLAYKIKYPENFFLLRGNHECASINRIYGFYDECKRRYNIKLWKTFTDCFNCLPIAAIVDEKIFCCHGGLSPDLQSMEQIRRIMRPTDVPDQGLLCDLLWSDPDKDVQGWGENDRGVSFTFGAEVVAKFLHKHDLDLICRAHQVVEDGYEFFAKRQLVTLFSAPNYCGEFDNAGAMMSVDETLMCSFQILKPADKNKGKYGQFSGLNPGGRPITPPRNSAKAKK
# Procedure, shortened: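 Recombinant enzyme activity read by fluorescence with electrophoretic mobility shift separating substrate from product, 1.33 h after dosing; loss of signal vs DMSO baseline. Primary screen in duplicate at 25 uM; actives retested in concentration-response up to 50 uM.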
# [13] = target: human Protein Tyrosine Phosphatase Non-receptor Type 4 (PTPN4), PTPN4 (gene 5775) (UniProt P29074); experiment: NVS_ENZ_hPTPN4: NovaScreen (NVS) Enzymatic Assay for human Protein Tyrosine Phosphatase Non-receptor Type 4 (PTPN4) (AID 2283208)
# Procedure, shortened: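 Cell-free assay of PTPN4 expressed in Sf9 cells, using a fluorescent substrate with product separated by mobility shift; read 1.33 h after dosing. Single-point screen at 25 uM, then concentration-response up to 50 uM. Loss of signal relative to DMSO.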
smiles,measurement,setting,value
CC(C)=CC1C(C(=O)OCN2C(=O)C3=C(CCCC3)C2=O)C1(C)C (configuration not stated),outcome,[1],inactive
CC[C@H](C)[C@H]1O[C@]2(C=C[C@@H]1C)C[C@@H]1C[C@@H](C/C=C(\C)[C@@H](O[C@H]3C[C@H](OC)[C@@H](O[C@H]4C[C@H](OC)[C@@H](NC)[C@H](C)O4)[C@H](C)O3)[C@@H](C)/C=C/C=C3\CO[C@@H]4[C@H](O)C(C)=C[C@@H](C(=O)O1)[C@]34O)O2,outcome,[2],inactive
same,outcome,[3],inactive
same,AC50,[4],25 µM (active)
same,AC50,[5],39.3 µM (active)
same,AC50,[1],7.94 µM (active)
same,AC50,PPP2CA (gene 5515),16.8 µM (active)
same,AC50,[6],0.0045 µM (active)
C[Si](Cn1cncn1)(c1ccc(F)cc1)c1ccc(F)cc1,AC50,[4],7.33 µM (active)
same,outcome,[5],inactive
S=C1NCCN1,outcome,[3],inactive
same,outcome,[7],inactive
same,outcome,[8],inactive
same,outcome,[9],inactive
same,outcome,[10],inactive
CCNc1nc(Cl)nc(NC(C)(C)C#N)n1,AC50,[4],0.39 µM (active)
same,AC50,[5],13.6 µM (active)
same,outcome,[11],inactive
CCOP(=S)(OCC)Oc1cc(C)nc(C(C)C)n1,outcome,[4],inactive
same,outcome,[12],inactive
same,outcome,[10],inactive
COc1ccc(C(=CC(=O)N2CCOCC2)c2ccc(Cl)cc2)cc1OC,AC50,[4],0.0383 µM (active)
O=[N+]([O-])c1cc(C(F)(F)F)c(Cl)c([N+](=O)[O-])c1Nc1ncc(C(F)(F)F)cc1Cl,outcome,[1],inactive
same,outcome,[12],inactive
CCOC(=O)CC(SP(=O)(OC)OC)C(=O)OCC (configuration not stated),outcome,[3],inactive
same,outcome,[12],inactive
Cc1ccn2nc(S(=O)(=O)Nc3c(F)cccc3F)nc2n1,outcome,[3],inactive
same,outcome,[1],inactive
same,outcome,[13],inactive
CSc1nc(NC(C)C)nc(NC(C)C)n1,AC50,[4],3.43 µM (active)
same,AC50,[5],5.79 µM (active)
Cc1cc(C2CC2)nc(Nc2ccccc2)n1,outcome,[4],inactive
